In PubChem BioAssay (EPA / NIEHS):
Results filed as inconclusive are left out. The source made the active and inactive calls. How the source made its calls: active means hit-call score of the fitted dose curve at least 0.9, where 1 is the maximum; inconclusive means response in the unintended direction; inactive means score below 0.9.

Target: Estrogen receptor (Homo sapiens) + Estrogen receptor beta (Homo sapiens) (UniProt P03372+Q92731)
Assay: OT_ER_ERaERb_1440: Odyssey Thera (OT) 24-hour HEK293T Protein-Complementation Assay for Estrogen Receptor-alpha/-beta Homodimer (AID 2283356);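 further: heteromer of ER alpha and ER beta binding domains; hits raise reporter fluorescence and both agonists and antagonists give an increase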
In short: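 HEK293T cells stably expressing a PCA pair of ERα LBD (aa 310-547) and ERβ LBD (aa 263-489) were dosed for 24 h. Fluorescence intensity increase versus DMSO vehicle was fitted as gain-of-signal.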

Estrogen receptor (Homo sapiens) + Estrogen receptor beta (Homo sapiens), sequence (P03372 whole entry, looked up, the tested form may be a part): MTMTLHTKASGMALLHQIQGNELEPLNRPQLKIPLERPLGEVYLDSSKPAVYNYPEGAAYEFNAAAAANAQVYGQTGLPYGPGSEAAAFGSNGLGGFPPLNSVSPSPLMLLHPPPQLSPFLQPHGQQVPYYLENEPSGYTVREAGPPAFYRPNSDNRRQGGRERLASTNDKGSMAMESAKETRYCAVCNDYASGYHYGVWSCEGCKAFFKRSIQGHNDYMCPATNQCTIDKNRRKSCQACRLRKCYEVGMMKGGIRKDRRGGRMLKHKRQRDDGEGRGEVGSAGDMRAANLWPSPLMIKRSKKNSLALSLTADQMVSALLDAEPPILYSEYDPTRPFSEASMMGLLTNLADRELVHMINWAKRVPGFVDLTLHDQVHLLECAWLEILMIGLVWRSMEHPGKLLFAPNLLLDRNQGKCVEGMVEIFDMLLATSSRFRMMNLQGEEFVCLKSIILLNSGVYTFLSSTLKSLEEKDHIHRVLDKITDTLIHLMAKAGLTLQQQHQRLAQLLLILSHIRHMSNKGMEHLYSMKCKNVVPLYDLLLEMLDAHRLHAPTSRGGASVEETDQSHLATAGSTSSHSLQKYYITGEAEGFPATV
Estrogen receptor (Homo sapiens) + Estrogen receptor beta (Homo sapiens), sequence (Q92731 whole entry, looked up, the tested form may be a part): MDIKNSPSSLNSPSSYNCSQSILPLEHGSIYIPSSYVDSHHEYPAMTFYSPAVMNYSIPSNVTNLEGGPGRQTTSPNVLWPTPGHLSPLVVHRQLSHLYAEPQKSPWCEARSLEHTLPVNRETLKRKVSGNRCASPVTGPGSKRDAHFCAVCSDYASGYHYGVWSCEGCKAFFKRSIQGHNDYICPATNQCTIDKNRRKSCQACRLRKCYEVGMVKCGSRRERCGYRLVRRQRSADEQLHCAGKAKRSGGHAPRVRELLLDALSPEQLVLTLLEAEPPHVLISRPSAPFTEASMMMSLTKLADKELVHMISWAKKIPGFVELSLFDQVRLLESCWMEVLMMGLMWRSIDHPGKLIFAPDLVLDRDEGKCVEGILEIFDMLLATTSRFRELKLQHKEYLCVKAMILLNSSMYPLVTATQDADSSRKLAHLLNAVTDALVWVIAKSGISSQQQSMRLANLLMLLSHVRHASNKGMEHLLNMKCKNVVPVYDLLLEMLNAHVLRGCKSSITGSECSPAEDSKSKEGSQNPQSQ

Structure (SMILES) | outcome | AC50
CCCCCCCCCCCC(=O)OCC(O)CO (stereo not drawn) | inactive | 
O=C(Nc1ccc2c(O)c(N=Nc3ccc(N=Nc4ccc(S(=O)(=O)O)cc4)cc3)c(S(=O)(=O)O)cc2c1)c1ccccc1 | inactive | 
CC(C)CCCCCCc1ccc(OCCOCCO)cc1 |  | 36.5 µM (active)

Target: Estrogen receptor beta (Homo sapiens) (UniProt Q92731)
Sequence (Q92731 whole entry, looked up): as the sequence (Q92731 whole entry, looked up, the tested form may be a part) above
Assay: OT_ER_ERbERb_0480: Odyssey Thera (OT) 8-hour HEK293T Protein-Complementation Assay for Estrogen Receptor-beta/-beta Homodimer (AID 2283357);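 further: active means signal gain over DMSO baseline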
In short: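 Fluorescence gain from complemented reporter fragments on ER-beta LBD homodimer in HEK293T was quantified against DMSO controls after 8 h treatment, fixation in 4% formaldehyde and Draq5 staining.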

Structure (SMILES) | outcome | AC50
COC(=O)c1ccc(C)cc1C1=NC(C)(C(C)C)C(=O)N1 (stereo not drawn) (tested in a mixture with another compound) | inactive | 
OCC#CCO | inactive | 
C=CC(=O)OCCCC | inactive | 
C[Si](C)(C)O[Si](C)(C)C | inactive | 
CCOC(=O)[C@@H](C)Oc1ccc(Oc2nc3ccc(Cl)cc3o2)cc1 | inactive | 
CCCCCCCCCCCC(=O)OCC(O)CO (stereo not drawn) | inactive | 
O=C(Nc1ccc2c(O)c(N=Nc3ccc(N=Nc4ccc(S(=O)(=O)O)cc4)cc3)c(S(=O)(=O)O)cc2c1)c1ccccc1 | inactive | 
CC(C)CCCCCCc1ccc(OCCOCCO)cc1 |  | 38.6 µM (active)
O=[N+]([O-])c1ccc(O)cc1C(F)(F)F |  | 64.6 µM (active)
CN1C(=O)c2ccccc2C1=O | inactive | 
CC(C)CCCCCCCCCCCCCCC(=O)O | inactive | 
BrCc1cccc(Oc2ccccc2)c1 |  | 60.7 µM (active)
C=CC(C)(O)CCC=C(C)C (stereo not drawn) | inactive | 
CCCCCCC(=O)c1ccccc1 | inactive | 
C=C(C)[C@@H]1CC=C(C)C(=O)C1 | inactive | 
CCC1(C)NC(=O)NC1=O (stereo not drawn) | inactive | 
ON=C1CCCCC1 | inactive | 
CCCCCCCCCCCCCC(=O)OCC(O)CO (stereo not drawn) | inactive | 
C=Cc1ccc(C)cc1 | inactive | 
Nc1ccccc1[N+](=O)[O-] | inactive | 
CC1CC(O)CC(C)(C)C1 (stereo not drawn) | inactive | 
C=C[Si]1(C)O[Si](C)(C=C)O[Si](C)(C=C)O[Si](C)(C=C)O1 (stereo not drawn) |  | 23.8 µM (active)
C[C@H]1O[C@@H](O[C@H]2[C@@H](O)C[C@H](O[C@H]3[C@@H](O)C[C@H](O[C@H]4CC[C@@]5(C)[C@H](CC[C@@H]6[C@@H]5C[C@@H](O)[C@]5(C)[C@@H](C7=CC(=O)OC7)CC[C@]65O)C4)O[C@@H]3C)O[C@@H]2C)C[C@H](O)[C@@H]1O | inactive | 
CCOC(=O)c1ccc(N)cc1 | inactive | 
COS(=O)(=O)O | inactive | 
O=Cc1ccccc1S(=O)(=O)O | inactive | 
CCc1cc(Cc2cc(CC)cc(C(C)(C)C)c2O)c(O)c(C(C)(C)C)c1 | inactive | 
c1ccc(Oc2ccccc2)cc1 | inactive | 
CN1CCOCC1 | inactive | 
C=C(C)C(=O)OCCOC1CC2CC1C1C=CCC21 (stereo not drawn) | inactive | 
